# Screens deposited in PubChem BioAssay by National Center for Advancing Translational Sciences (NCATS).
# TDP1 block – blocks human tyrosyl-DNA phosphodiesterase 1. Q9NUW8. recombinant TDP1, AlphaScreen DNA substrate cleavage. Potency, µM (top dose mostly 130 µM), for the others: at the top dose activity change, negative = inhibition, actives largely listed as inhibitors. 0.28% of 350,000 active; also: nearly all actives have a fitted effect of over 40% in size
#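 E. coli-derived human Tdp1, 1 nM final. Cpd preinc 15 min RT; substrate 15 nM final, 5 min RT; AS bead mix 10 ug/ml final, 10 min RT. Signal loss = tyrosine-FITC cleavage. No-enzyme wells = max signal.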
# DT40 TDP1 no CPT – qHTS for Inhibitors of human tyrosyl-DNA phosphodiesterase 1 (TDP1): qHTS in cells in absence of CPT. DT40 Tdp1-/- hTDP1 cells, no CPT, ATP luminescence, 48 h. Potency, µM (doses to about 46.2 µM), inactives show top-dose activity change, negative = growth inhibition, actives largely listed as inhibitors. 15% of 420,000 active. AID 686978, 2013; also: nearly all actives have a fitted effect of over 55% in size
#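 DT40 Tdp1-/-;hTDP1 cells, no CPT (DMSO vehicle only), 400 cells/well; compounds pin-transferred; ≥48 hr, 37 °C; CellTiter-Glo 30 min RT dark, luminescence read.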
# Gal4-VP16 FLuc – inhibits Gal4-VP16 luciferase reporter, ROR gamma counter-screen; Potency, µM (doses to about 53.6 µM), for inactives: top-dose activity, negative = inhibition, actives largely listed as inhibitors; Drosophila S2 Gal4-VP16 UAS-luciferase, luminescence, 20 h; 3.5% of 310,000 active; AID 2546;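 also: Gal4-VP16 expression switched on by copper sulfate through the metallothionein promoter; nearly all actives have a fitted effect of over 50% in size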
# DT40 TDP1 CPT – growth inhibition of DT40 Tdp1-/-;hTDP1 cells with camptothecin (screen for TDP1 inhibitors). chicken DT40 Tdp1-/-;hTDP1 cells + 20 nM CPT, ATP luminescence, 48 h. Potency, µM (doses to about 46.2 µM), without a hit: top-dose activity change, negative = growth inhibition, actives largely listed as inhibitors. 12% of 420,000 active; also: nearly all actives have a fitted effect of over 55% in size
#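 Chicken DT40 Tdp1-/- cells stably complemented with human TDP1 were seeded at 400 cells/well in medium containing 20 nM camptothecin, exposed to pin-transferred compounds, and grown at 37 °C for at least 48 hr. Viability was read as ATP luminescence.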
# RORgamma inh – blocks mouse ROR gamma transcriptional activity; Drosophila S2 Gal4-RORgamma UAS-luciferase reporter, 20 h; 5.4% of 310,000 active; Potency, µM (doses to about 53.6 µM), inactives show at the top dose activity change, negative = inhibition, actives largely listed as inhibitors; P51450; also: nearly all actives have a fitted effect of over 60% in size
# Target sequence (P51450 whole entry, looked up, the tested form may be a part): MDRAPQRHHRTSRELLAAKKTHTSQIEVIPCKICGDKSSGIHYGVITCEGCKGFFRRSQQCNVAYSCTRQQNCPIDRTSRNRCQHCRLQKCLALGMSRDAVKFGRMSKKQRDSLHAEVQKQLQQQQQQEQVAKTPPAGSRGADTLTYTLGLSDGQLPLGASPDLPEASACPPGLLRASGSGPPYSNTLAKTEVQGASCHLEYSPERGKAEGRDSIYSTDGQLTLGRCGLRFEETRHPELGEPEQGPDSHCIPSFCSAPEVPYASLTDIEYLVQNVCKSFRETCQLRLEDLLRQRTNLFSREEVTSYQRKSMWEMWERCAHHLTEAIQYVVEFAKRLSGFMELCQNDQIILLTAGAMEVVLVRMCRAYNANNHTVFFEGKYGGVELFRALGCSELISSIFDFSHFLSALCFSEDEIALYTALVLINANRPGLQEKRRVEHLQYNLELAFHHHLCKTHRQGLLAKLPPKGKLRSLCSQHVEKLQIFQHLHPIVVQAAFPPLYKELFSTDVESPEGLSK
#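 Using a luciferase readout, inhibitors were identified by reduced reporter activity in Drosophila cells coexpressing a copper-inducible Gal4–ROR gamma fusion and UAS-driven Photinus luciferase, incubated 20 hr after 700 uM copper sulfate.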
# An asterisk follows results filed as active; ? = inconclusive; / = no result shown; [ ] = remark or other dose. Hits are enriched below; roughly 19% of the tested compounds scored in any of these assays. Calls follow the shape of the dose curve; as a rule, active = well fitted curve in the direction sought with a large enough effect; inconclusive = small, poorly fitted or top-dose-only effect, or another doubt; inactive = no such curve, though single readings can be large; an effect the other way counts as inactive or inconclusive. % is scaled to controls: 0 for no effect and ±100 for the full control effect; potency is read from the fitted curve at half-maximal effect.
SMILES,TDP1 block,DT40 TDP1 no CPT,Gal4-VP16 FLuc,DT40 TDP1 CPT,RORgamma inh
O=C(Cc1ccc(N(CCCl)CCCl)cc1)NC(Cc1ccc(Cl)cc1)C(=O)O (centres undefined),5.3%,?,-1.3%,?,20.5%
COc1ccccc1N1CCN(Cc2ccc(SC)cc2)CC1,/,20.6µM*,-1.2%,16.4µM*,3.6%
COc1cccc(C2Nc3ccccc3C(=O)N2Cc2ccccc2)c1 (centres undefined),/,?,/,-2.4%,/
COc1cccc(NC(=O)c2ccc3c(=O)n4nc(Nc5ccccc5OC)sc4nc3c2)c1,-8.5%,4.61µM*,/,5.8µM*,/
NC(=O)c1ccc(N)nc1,1.9%,4.11µM*,-4.2%,5.8µM*,15.7%
O=C(NCc1c(-n2cccc2)sc2c1CCCC2)Nc1cccc(C(F)(F)F)c1,11.4%,4.11µM*,/,4.11µM*,/
C[C@@H]1CN([C@H](C)CO)C(=O)c2c(c3ccccc3n2C)-c2ccccc2CO[C@H]1CN(C)Cc1ccc(-c2ccccc2)cc1,/,20.6µM*,/,18.4µM*,/
CCCCN1C(=O)/C(=C/C=C/c2ccco2)C(=O)NC1=S,/,-12.3%,2.0%,-26.2%,0.5%
COc1ccc(/C=C/c2cc(O)cc(O)c2)cc1,10.1%[56.1 µM],4.61µM*,3.55µM*,2.59µM*,1.41µM*
COc1cc(C=C(C#N)C#N)cc(O)c1O,16.6%[56.1 µM],/,/,/,/
CN1OC[C@@H]2CN[C@H](c3ccc(Br)cc3)C[C@@H]21,/,-17.2%,/,-19.8%,/
CC1=CC(=C2C(=O)NC(=S)NC2=O)C=C(C(F)(F)F)N1Cc1ccccc1,2.6%,1.64µM*,?,1.64µM*,?
CCOP(=O)(Nc1ccc2c(c1)C(=NNC(N)=S)c1ccccc1-2)OCC,/,9.2µM*,/,18.4µM*,/
CSc1ccc(C(=O)C(C)(C)N2CCOCC2)cc1,-1.1%,-27.1%,5.8%,3.7%,-14.7%
O=C(CCN1CC2CCC(CC2)C1)c1cccs1,/,4.11µM*,/,2.06µM*,/
O=C1NCN(c2ccccc2)C12CCN(C(c1cccc3ccccc13)c1nnnn1Cc1ccccc1)CC2 (centres undefined),/,23.1µM*,/,18.4µM*,/
O=C1CNC(c2ccccc2Cl)c2cc(Br)ccc2N1 (centres undefined),/,8.2µM*,0.5%,-10.4%,-21.8%
CCOC(=O)C1(CCc2ccccc2)CCN(Cc2ccc(NC(C)=O)cc2)CC1,/,?,-5.1%,?,-0.6%
COc1cccc(-n2c(=S)[nH]c3ccccc3c2=O)c1,-2.5%,?,?,-0.6%,4.47µM*
CC(C)(Cl)[N+](=O)[O-],-0.3%,1.0%,0.1%,2.1%,23.4%
COc1ccc(CNC(=O)/C=C/c2ccc3[nH]cc(CCN(C)C)c3c2)cc1,10.9%[56.1 µM],-4.4%,-7.0%,-9.2%,-26.6%
COc1ccc(-n2nnnc2C(c2cccc(OC)c2OC)N2CCC(n3c(=O)[nH]c4ccccc43)CC2)cc1 (centres undefined),/,5.17µM*,/,8.2µM*,/
COCC(C)N(C(=O)CCl)c1c(C)csc1C (centres undefined),10.2%,-17.1%,-11.0%,10.3%,-12.0%
Cc1ccc(-n2nc(C)c(C3C(C#N)=C(N)Oc4c3c(=O)oc3ccccc43)c2Cl)cc1 (centres undefined),2.6%,/,-0.9%[0.365 µM],/,-2.9%
O=[N+]([O-])/C=C/c1ccccc1,7.6%,/,?,/,17.2%
CC1CN=C(NCc2ccncc2)S1 (centres undefined),2.1%,-11.1%,-0.5%,-0.8%,1.4%
Cc1ccccc1-n1c(O)c(C=NCCN2CCOCC2)c(=O)[nH]c1=O,1.1%,-2.3%,4.3%,8.3%,-20.0%
Cc1cccc(C)c1-n1nnnc1C(C1CC1)N1CCC2(CC1)C(=O)NCN2c1ccccc1 (centres undefined),/,14.6µM*,/,16.4µM*,/
COc1ccc(C2C(C(=O)N3CCC4(CC3)OCCO4)c3cc(OC)c(OC)cc3C(=O)N2C)cc1 (centres undefined),5.3%,-9.2%,-7.0%[0.365 µM],0.7%,8.6%
